# The supplement of paper PMC12808144
# System: Mel-DCC-11-R
# Assay: cell viability relative to DMSO control (fraction of DMSO control); higher = less cytotoxic, active = 0.8 or less
# Details: 1 µM; 120 h; vemurafenib co-treatment 0 µM
# Outline: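 For 120 h, duplicate wells of 384-well plates held 1 µM of each of 315 approved anti-cancer drugs (TargetMol), spotted acoustically before cells were added in 40 µl per well. Immortalized NHEM-hTERT melanocytes were seeded at 2500/well, and patient-derived Mel-DCC-11 plus its resistant subline Mel-DCC-11-R at 1500/well. The subline was run both without and with 8 µM of its selecting drug, and ATPlite 1step luminescence was read. Viability was normalised to vehicle-treated wells and averaged over the two replicates.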
row,Compound,cell viability
1,CS(=O)(=O)CCNCc1ccc(-c2ccc3ncnc(Nc4ccc(OCc5cccc(F)c5)c(Cl)c4)c3c2)o1.Cc1ccc(S(=O)(=O)O)cc1.Cc1ccc(S(=O)(=O)O)cc1 [Lapatinib Ditosylate],1.27 (inactive)
2,CCN1CCN(Cc2ccc(Nc3ncc(F)c(-c4cc(F)c5nc(C)n(C(C)C)c5c4)n3)nc2)CC1 [Abemaciclib],1.38 (inactive)
3,S=c1nc[nH]c2nc[nH]c12 [Mercaptopurine],0.876 (inactive)
4,Nc1nc(F)nc2c1ncn2[C@@H]1O[C@H](COP(=O)(O)O)[C@@H](O)[C@@H]1O [Fludarabine Phosphate],1.07 (inactive)
5,Cc1cn(-c2cc(NC(=O)c3ccc(C)c(Nc4nccc(-c5cccnc5)n4)c3)cc(C(F)(F)F)c2)cn1 [Nilotinib],1.15 (inactive)
6,Nc1nc(F)nc2c1ncn2[C@@H]1O[C@H](CO)[C@@H](O)[C@@H]1O [Fludarabine],1.2 (inactive)
7,Cc1cn(-c2cc(NC(=O)c3ccc(C)c(Nc4nccc(-c5cnccn5)n4)c3)cc(C(F)(F)F)c2)cn1 [Radotinib],1.19 (inactive)
8,COc1cc2nccc(Oc3ccc(NC(=O)Nc4cc(C)on4)c(Cl)c3)c2cc1OC [Tivozanib],1.08 (inactive)
9,O=C(NC(Cc1cc(=O)[nH]c2ccccc12)C(=O)O)c1ccc(Cl)cc1 (stereo unspecified) [Rebamipide],0.995 (inactive)
10,Cn1cnc2c(F)c(Nc3ccc(Br)cc3F)c(C(=O)NOCCO)cc21 [Binimetinib],0.664 (active)
11,C=C(c1ccc(C(=O)O)cc1)c1cc2c(cc1C)C(C)(C)CCC2(C)C [Bexarotene],1.07 (inactive)
